Measurements from PubChem BioAssay AID372 (MTDP, 2006).
About 770 (0.77%) of roughly 100,000 compounds were called active. Rule as the data show it: active = inhibition above about 50%; inactive = the rest. Only a selection was taken, and actives are over-represented in it overall.

Molecular target: Gag-Pol polyprotein (Human immunodeficiency virus type 1 group M subtype B (isolate HXB2)) (UniProt P04585)
Experiment: RNase H inhibition, HIV 1 Gag Pol polyprotein, FRET biochemical assay, screening (AID 372)
Conditions: HIV-1 RT RNase H, FRET RNA/DNA substrate fluorescence; at 10 µM; stronger effect = higher value

**Q.** For `COc1ccc(C(=O)NC(=S)Nc2ccc3oc(-c4ccccc4C)nc3c2)cc1Cl`, which inhibition is on record?
**A.** 25% (inactive)

**Q.** With `COc1ccccc1NC(=O)c1ccc(CN(c2ccccc2)S(C)(=O)=O)cc1` as the compound, how does the inhibition read?
**A.** 0% (inactive)

**Q.** How did the inhibition turn out when `O=S1(=O)CCC(NC(=S)N/N=C/c2ccc(Cl)c(Cl)c2)C1` (stereo not drawn) was run?
**A.** 13% (inactive)

**Q.** `CCSc1nnc(NC(=O)c2ccc(Cl)cc2)s1` was tested. Which inhibition did it give?
**A.** 4% (inactive)

**Q.** For `COc1ccc(NC(=O)CN(c2c(C)n(C)n(-c3ccccc3)c2=O)S(=O)(=O)c2ccccc2)cc1`, which inhibition is on record?
**A.** 4% (inactive)

**Q.** How did the inhibition turn out when `Cc1ccc(C2(C)N(O)C(C)C(c3ccccc3)=[N+]2[O-])cc1` (stereo not drawn) was run?
**A.** 0% (inactive)

**Q.** `COc1cc(/C=c2\sc3nc4c(C)c(C)ccc4n3c2=O)cc(OC)c1O` was tested. Which inhibition did it give?
**A.** 58% (active)

**Q.** How did the inhibition turn out when `O=C(c1nn2c(C(F)(F)F)cc(-c3ccc(F)cc3)nc2c1Cl)N1CCOCC1` was run?
**A.** 3% (inactive)

**Q.** Which inhibition does the source give for `Cc1ccccc1N1C(=O)/C(=C/c2cccn2-c2ccc(Br)cc2)C(=O)NC1=S` here?
**A.** 20% (inactive)

**Q.** `O=C(CSc1nc2ccccc2o1)c1ccc(-c2ccccc2)cc1` was tested. Which inhibition did it give?
**A.** 14% (inactive)

**Q.** Which inhibition does the source give for `O=C(O)CCCCCCCCCCN1C(=O)/C(=C/c2ccc(Br)cc2)SC1=S` here?
**A.** 25% (inactive)

**Q.** With `COc1ccc(Cc2ccc(OC)cc2)cc1` as the compound, how does the inhibition read?
**A.** 5% (inactive)

**Q.** How did the inhibition turn out when `O=C(Nc1nnc(CSCc2ccccc2)s1)Nc1ccc(Cl)cc1Cl` was run?
**A.** 39% (inactive)

**Q.** How did the inhibition turn out when `COC(=O)C1=C(C)N(c2ccccc2)C(=O)/C1=C\c1ccc(C(=O)OC)cc1` was run?
**A.** 15% (inactive)

**Q.** `Cc1nn(C)c(C)c1Sc1ccc(Br)cc1` was tested. Which inhibition did it give?
**A.** 37% (inactive)

**Q.** With `CCCOC(=O)CSc1nc(C)cc(C)c1C#N` as the compound, how does the inhibition read?
**A.** 10% (inactive)

**Q.** How did the inhibition turn out when `Cc1ccc2nc(-c3ccc(NC(=S)NC(=O)c4ccccc4F)cc3)sc2c1` was run?
**A.** 52% (active)

**Q.** Which inhibition does the source give for `Oc1ccc2c(c1)C1CCCCC1(N1CCCCC1)O2` (stereo not drawn) here?
**A.** 0% (inactive)

**Q.** `O=[N+]([O-])c1ccc(N/N=C/c2ccc(O)c(Br)c2)cc1` was tested. Which inhibition did it give?
**A.** 50% (active)

**Q.** With `CCCCOc1ccc(NC(=O)/C=C/c2ccc(OC)c(OC)c2)cc1` as the compound, how does the inhibition read?
**A.** 3% (inactive)

**Q.** `O=C(NC(=S)Nc1ccc(O)c(-c2nc3ccccc3s2)c1)c1cccs1` was tested. Which inhibition did it give?
**A.** 19% (inactive)

**Q.** With `CC1=C(C(=O)OCC2CCCCC2)C(c2ccccc2F)NC(=O)N1` (stereo not drawn) as the compound, how does the inhibition read?
**A.** 17% (inactive)

**Q.** For `COc1cccc(OCCCOc2ccccc2[N+](=O)[O-])c1`, which inhibition is on record?
**A.** 14% (inactive)

**Q.** With `O=C1C=CC(=NS(=O)(=O)c2cccc([N+](=O)[O-])c2)C=C1` as the compound, how does the inhibition read?
**A.** 45% (inactive)

**Q.** For `CCN(CC)CCCCCCOc1ccccc1OC`, which inhibition is on record?
**A.** 8% (inactive)

**Q.** `CC1CC(=O)C2=C(C1)OC(N)=C(C#N)C2c1ccc(C(F)(F)F)cc1` (stereo not drawn) was tested. Which inhibition did it give?
**A.** 2% (inactive)

**Q.** With `CCCN1C(=O)/C(=C\c2cccc(Cl)c2)SC1=S` as the compound, how does the inhibition read?
**A.** 19% (inactive)

**Q.** For `N#Cc1c(-c2ccccc2)cc(-c2ccco2)c(C#N)c1N`, which inhibition is on record?
**A.** 18% (inactive)

**Q.** `COc1ccc(-c2csc(/C(C#N)=C\Nc3cccc(Cl)c3Cl)n2)cc1OC` was tested. Which inhibition did it give?
**A.** 51% (active)

**Q.** With `O=C(O)CCCN1C(=O)/C(=C/c2cccc(Br)c2)SC1=S` as the compound, how does the inhibition read?
**A.** 10% (inactive)

**Q.** Which inhibition does the source give for `CCOc1ccc(NC(=O)/C(C#N)=C\c2ccc(O)c(OCC)c2)cc1` here?
**A.** 20% (inactive)

**Q.** How did the inhibition turn out when `COc1ccc(OCC(=O)N=Nc2c(O)n(C)c3c(C)cccc23)c(Br)c1` was run?
**A.** 4% (inactive)

**Q.** For `Cc1ccc(OCCOc2cccc(/C=C3\SC(=S)NC3=O)c2)c(C)c1`, which inhibition is on record?
**A.** 40% (inactive)

**Q.** For `COc1ccc(-c2ccccc2)cc1NCC1CC=CCC1` (stereo not drawn), which inhibition is on record?
**A.** 21% (inactive)

**Q.** Which inhibition does the source give for `COc1cccc(/C=C2/SC(=O)N(CNc3ccc(Br)cc3C)C2=O)c1` here?
**A.** 58% (active)

**Q.** For `COc1ccc([N+](=O)[O-])cc1N1C(=O)C=CC1=O`, which inhibition is on record?
**A.** 4% (inactive)

**Q.** `CCOc1ccc(C(=O)NCc2ccco2)cc1Cl` was tested. Which inhibition did it give?
**A.** 6% (inactive)

**Q.** With `CN1C(=O)/C(=C/c2cccn2-c2ccc([N+](=O)[O-])cc2)SC1=S` as the compound, how does the inhibition read?
**A.** 42% (inactive)

**Q.** For `CCOc1ccc2ccc(OCC)c(/C=C3/C(=O)NC(=O)N(Cc4ccco4)C3=O)c2c1`, which inhibition is on record?
**A.** 26% (inactive)

**Q.** How did the inhibition turn out when `Cc1ccccc1/C=N/NC(=O)c1cc(O)cc(O)c1` was run?
**A.** 2% (inactive)

**Q.** Which inhibition does the source give for `O=C(N=Nc1c(O)[nH]c2ccc(Br)cc12)C1COc2cc3ccccc3cc2O1` (stereo not drawn) here?
**A.** 4% (inactive)

**Q.** `COC(=O)c1ccc(/C=C2\SC(=NCc3ccccc3)N(Cc3ccccc3)C2=O)cc1` was tested. Which inhibition did it give?
**A.** 59% (active)

**Q.** `C=CCOC(=O)C1=C(C)N(CC)C(=O)NC1c1ccc(Br)cc1` (stereo not drawn) was tested. Which inhibition did it give?
**A.** 4% (inactive)

**Q.** Which inhibition does the source give for `O=S(NC1CCCCC1)C12CC3CC(CC(C3)C1)C2` (stereo not drawn) here?
**A.** 2% (inactive)

**Q.** How did the inhibition turn out when `O=C(NC(=S)Nc1cccc(-c2nc3cc(Cl)ccc3o2)c1)c1ccc(Br)cc1` was run?
**A.** 9% (inactive)

**Q.** Which inhibition does the source give for `Cc1ccc2nc(-c3ccc(NC(=S)NC(=O)c4ccc(F)cc4)cc3)oc2c1` here?
**A.** 45% (inactive)

**Q.** How did the inhibition turn out when `CN(C)c1ccc(-c2c3cc(O)c(=O)cc-3oc3cc(O)c(O)cc23)cc1` was run?
**A.** 63% (active)

**Q.** Which inhibition does the source give for `COc1ccc(C(Nc2ccccc2)P(=O)(OC(C)C)OC(C)C)cc1` (stereo not drawn) here?
**A.** 10% (inactive)

**Q.** With `O=C(CCN1C(=O)/C(=C/c2ccccc2Cl)SC1=S)Nc1ccc(-c2ccccc2)cc1` as the compound, how does the inhibition read?
**A.** 16% (inactive)

**Q.** For `Cc1cc(C(=O)Nc2cc(-c3nc4ccccc4s3)ccc2Cl)ccc1[N+](=O)[O-]`, which inhibition is on record?
**A.** 52% (active)

**Q.** How did the inhibition turn out when `O=C(/C=C/c1ccco1)Nc1nc(-c2ccc(Br)cc2)cs1` was run?
**A.** 15% (inactive)

**Q.** For `O=C1NC(=O)c2ccc3c4c(ccc1c24)CC3`, which inhibition is on record?
**A.** 2% (inactive)

**Q.** Which inhibition does the source give for `COc1nc(Nc2ccccc2)nc(NC(C)(C)C)n1` here?
**A.** 7% (inactive)

**Q.** For `COC(=O)c1sccc1NS(=O)(=O)c1cc(Cl)ccc1Cl`, which inhibition is on record?
**A.** 35% (inactive)

**Q.** `O=C1NC(=S)N(c2cccc(Cl)c2Cl)C(=O)/C1=C/c1ccc(Cl)cc1` was tested. Which inhibition did it give?
**A.** 10% (inactive)

**Q.** How did the inhibition turn out when `CC1=C/C(=N/S(=O)(=O)c2ccc(C)cc2)C=C(Cl)C1=O` was run?
**A.** 17% (inactive)

**Q.** Which inhibition does the source give for `Nc1ccc(-c2nc3ccccc3[nH]2)c(N)c1` here?
**A.** 4% (inactive)

**Q.** `Cc1cc(=O)[nH]c(SCC(=O)c2ccc(O)c(O)c2)n1` was tested. Which inhibition did it give?
**A.** 50% (active)

**Q.** Which inhibition does the source give for `O=C(COc1ccccc1Cl)Nc1cccc(NC(=O)c2ccccc2)c1` here?
**A.** 6% (inactive)

**Q.** How did the inhibition turn out when `N#C/C(=C\c1cc(Br)ccc1OCc1cccc2ccccc12)C(N)=O` was run?
**A.** 30% (inactive)

**Q.** Which inhibition does the source give for `COc1ccc(NC(=O)c2c(NC(=O)c3ccco3)sc(-c3ccccc3)c2C)cc1` here?
**A.** 12% (inactive)

**Q.** With `Cc1cccc(-n2c(CCN3C(=O)c4ccccc4C3=O)nc3ccccc3c2=O)n1` as the compound, how does the inhibition read?
**A.** 14% (inactive)

**Q.** For `Oc1ccc(C=Nc2ccc(N=Cc3ccc(O)cc3)cc2)cc1`, which inhibition is on record?
**A.** 15% (inactive)
